# Activity calls are given as the source filed them. The calls were made as follows: active = hit-call score of the fitted dose curve at least 0.9, where 1 is the maximum; inactive = score below 0.9.
# Tests used:
# [1] = APR_HepG2_CellLoss_72hr: Apredica 72-hour HepG2 Assay for Cell Loss (AID 2282915); details: high-content imaging
# Summary of the method: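 Cell number comes from Hoechst 33342-labelled nuclei, imaged at 20x after 3.7% formaldehyde fixation. Dosing was 0.39–200 uM, ten concentrations in duplicate, 0.5% DMSO final, for 72 h. Bidirectional fit relative to DMSO baseline.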
# [2] = APR_HepG2_P-H2AX_72hr: Apredica 72-hour HepG2 Assay for H2AX Phosphorylation (AID 2282916); details: imaging, actives raise or lower the signal;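 also: phospho-histone H2A.x immunostain intensity per cell marking DNA damage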
# Summary of the method: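 HepG2 cells treated 72 h at 0.39–200 uM, 0.5% DMSO final, duplicates. Formaldehyde-fixed, Triton-permeabilised, immunostained for phospho-H2A.x with Hoechst; fluorescence imaged at 20x, bidirectional fit versus DMSO.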
# [3] = APR_HepG2_MitoMembPot_72hr: Apredica 72-hour HepG2 Assay for Mitochondrial Membrane Potential (AID 2282917); details: imaging, actives raise or lower the signal
# Summary of the method: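 Membrane potential read by MitoTracker Red CMXRos (250 nM, 30 min, pre-fixation) fluorescence imaging of HepG2 after 72 hr exposure. Ten concentrations, 0.39–200 uM, duplicate wells, 0.5% DMSO; fitted in both directions against DMSO baseline.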
# [4] = APR_HepG2_MitoticArrest_72hr: Apredica 72-hour HepG2 Assay for Mitotic Arrest (AID 2282918); details: high-content imaging, actives raise or lower the signal
# Summary of the method: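 Using high-content imaging of fixed HepG2 cells, phospho-histone H3 signal was measured following a 72 hr incubation with ten-point compound dilutions up to 200 uM. DMSO served as the negative control and baseline for bidirectional curve fitting.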
# [5] = APR_HepG2_MicrotubuleCSK_72hr: Apredica 72-hour HepG2 Assay for Microtubule CSK Stabilty (AID 2282919); details: HepG2 microtubule cytoskeleton, high-content imaging, actives raise or lower the signal
# Summary of the method: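 Read-out is tubulin fluorescence intensity from high-content imaging of HepG2 cells, with nuclei identified by Hoechst 33342. Treatment lasts 72 h at 0.39–200 uM, and curves are fitted bidirectionally against the DMSO negative control.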
# [6] = APR_HepG2_P-H2AX_24hr: Apredica 24-hour HepG2 Assay for H2AX Phosphorylation (AID 2282920); details: high-content imaging, actives raise or lower the signal
# Summary of the method: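 Human HepG2 liver cells, treated 24 hr with test chemicals (0.39–200 uM, final DMSO 0.5% v/v), are fixed and co-stained for phospho-H2A.x and c-Jun with Hoechst. Imaged intensity is fitted in both directions against DMSO controls.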
# [7] = APR_HepG2_StressKinase_72hr: Apredica 72-hour HepG2 Assay for Stress Kinase (AID 2282921); details: HepG2 stress kinase (phospho-c-Jun) imaging, actives raise or lower the signal
# Summary of the method: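 HepG2 cells treated 72 hr with 0.39–200 uM compound, 0.5% v/v DMSO, duplicate wells. After formaldehyde fixation and Triton permeabilization, stained with anti-phospho-c-Jun (1:500) and Cy3 secondary, imaged at 20x. Fitted in both directions against DMSO.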
# [8] = APR_HepG2_StressKinase_24hr: Apredica 24-hour HepG2 Assay for Stress Kinase (AID 2282922); details: HepG2 stress kinase (phospho-c-Jun) imaging, actives raise or lower the signal
# Summary of the method: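 HepG2, 24 hr dosing, 0.39–200 uM in duplicate, 0.5% DMSO; formaldehyde fix (3.7%), 0.5% Triton X-100; anti-phospho-c-Jun + Cy3 secondary, Hoechst counterstain; ArrayScan imaging; bidirectional curve fit vs DMSO baseline.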
# [9] = APR_HepG2_p53Act_72hr: Apredica 72-hour HepG2 Assay for p53 Activation (AID 2282923); details: high-content imaging, actives raise or lower the signal;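 also: average cellular p53 protein immunofluorescence intensity in HepG2 cells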
# Summary of the method: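 HepG2 cells exposed 72 h to 0.39–200 uM in 0.5% DMSO, duplicates. Fixed, permeabilized cells immunostained for p53 (Cy5) with Hoechst; imaged at 20x, fluorescence analyzed bidirectionally against DMSO.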
# [10] = APR_HepG2_MitoMass_72hr: Apredica 72-hour HepG2 Assay for Mitochondrial Mass (AID 2282924); details: high-content imaging, actives raise or lower the signal;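 also: MitoTracker Red CMXRos stain intensity per cell imaged as mitochondrial mass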
# Summary of the method: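 HepG2, 72 hr cmpd, 10 conc 0.39–200 uM in dup, DMSO 0.5% v/v. MitoTracker Red CMXRos 250 nM 30 min pre-fix; formaldehyde 3.7% fix 30 min RT. HCS imaging, gain/loss fit vs DMSO.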
# [11] = APR_HepG2_NuclearSize_72hr: Apredica 72-hour HepG2 Assay for Nuclear Size (AID 2282925); details: high-content imaging, actives raise or lower the signal
# Summary of the method: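 HepG2; cpd 0.39–200 uM, 10 conc, duplicate; 72 h; DMSO 0.5% v/v; fix 3.7% formaldehyde 30 min RT; Triton permeabilization; Hoechst 2 ug/mL; HCS imaging 20x; nuclear diameter; gain/loss fit vs DMSO.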
# [12] = biological target: CCAAT/enhancer-binding protein beta (Homo sapiens) (UniProt P17676); assay: ATG_C_EBP_CIS: Attagene CIS-FACTORIAL HepG2 Assay for human CCAAT/Enhancer Binding Protein (C/EBP) beta (AID 2282927); details: HepG2 Attagene cis-factorial transcription factor reporter; actives raise or lower the signal
# Summary of the method: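 Changes in reporter mRNA, rather than exogenous chimeric receptor activity, reflect native C/EBP signalling in transfected HepG2 cells dosed for 24 h; transcripts are detected by RT-PCR and capillary electrophoresis.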
# [13] = ATG_CMV_CIS: Attagene CIS-FACTORIAL HepG2 Assay for human CMV (Internal Marker) (AID 2282928); details: HepG2 CMV promoter reporter, transcription factor profiling; actives raise or lower the signal;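 also: endpoint acts as a background internal control marker rather than a target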
# Summary of the method: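 HepG2 cells transiently transfected with multiple cis-regulated reporter units; 24 h compound exposure. Reporter mRNA quantified by RT-PCR, 6-FAM primer-extension labeling, HpaI digestion and capillary electrophoresis; bidirectional fitting against DMSO baseline.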
# [14] = ATG_DR4_LXR_CIS: Attagene CIS-FACTORIAL HepG2 Assay for human Liver X Receptor (LXR), DR4 submotif (AID 2282929); details: HepG2 Attagene DR4 cis-reporter, mRNA transcription; actives raise or lower the signal
# Summary of the method: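 After transient transfection with multiplexed cis-promoter reporter units, HepG2 cells received test chemicals for 24 h. Reporter mRNA induction, detected by fluorescence after RT-PCR and capillary electrophoresis, was scored relative to DMSO.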
# [15] = biological target: Aryl hydrocarbon receptor (Homo sapiens) (UniProt P35869); assay: ATG_Ahr_CIS: Attagene CIS-FACTORIAL HepG2 Assay for human Aryl Hydrocarbon Receptor (Ahr) (AID 2282930); details: HepG2 AhR cis-factorial reporter transcription; actives raise or lower the signal
# Summary of the method: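 HepG2, transient MRTU (cis) transfection, 24 h exposure. RNA → cDNA → PCR → 6-FAM primer extension → HpaI 2 h 37 C → CE. Fit: bidirectional, DMSO baseline.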
# [16] = ATG_AP_1_CIS: Attagene CIS-FACTORIAL HepG2 Assay for human Activator Protein 1 (AP-1) (AID 2282931); details: HepG2 Attagene cis-factorial AP-1 reporter mRNA; actives raise or lower the signal
# Summary of the method: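 After 24 h incubation with test chemical, RNA from transfected HepG2 cells was reverse-transcribed, amplified, fluorescently labelled and digested before capillary electrophoresis. Reporters were driven by cis-regulatory promoters; activity fitted bidirectionally versus DMSO.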
# [17] = ATG_AP_2_CIS: Attagene CIS-FACTORIAL HepG2 Assay for human Activator Protein 2 (AP-2) (AID 2282932); details: HepG2 AP-2 cis-reporter, Attagene transcription factor profiling; actives raise or lower the signal
# Summary of the method: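 HepG2, transient MRTU transfection, cis-regulated reporters; 24 h compound exposure; RNA isolated, RT-PCR, 6-FAM labelling, HpaI digest, CE fluorescence. DMSO = negative control/baseline, bidirectional fit.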
# [18] = ATG_BRE_CIS: Attagene CIS-FACTORIAL HepG2 Assay for human Bone Morphogenetic Protein (BMP) Response Element (BRE) (AID 2282933); details: HepG2 BMP response element reporter, Attagene transcription factor profiling; actives raise or lower the signal
# Summary of the method: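 Fluorescence-labelled reporter cDNA fragments, separated by capillary electrophoresis, gave the signal for this component of a 52-readout multiplex. HepG2 cells were transfected, exposed to chemicals for 24 h, and compared with DMSO using bidirectional fitting.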
# [19] = ATG_CRE_CIS: Attagene CIS-FACTORIAL HepG2 Assay for human cAMP Responsive Element (CRE) binding protein 3 (AID 2282926); details: HepG2 CRE cis-reporter, Attagene multiplexed mRNA; actives raise or lower the signal
# Summary of the method: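 Transfected HepG2 were treated for 24 hours, then RNA was extracted and reporter cDNA amplified with sequence-specific primers. Labelled fragments were separated by capillary electrophoresis, and the CRE signal was fitted bidirectionally with DMSO as baseline.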
# [20] = biological target: Retinoic acid receptor alpha (Homo sapiens) (UniProt P10276); assay: ATG_DR5_RAR_CIS: Attagene CIS-FACTORIAL HepG2 Assay for human Retinoic Acid Receptor Alpha (RARE), DR5 submotif (AID 2282934); details: HepG2 Attagene cis-factorial RARE DR5 reporter, mRNA; actives raise or lower the signal
# Summary of the method: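 HepG2, transient cis-reporter transfection, 24 h exposure. mRNA readout: RT-PCR, FAM label, HpaI cut, capillary electrophoresis. DMSO baseline, gain/loss fitting.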
# Sequence of Aryl hydrocarbon receptor (Homo sapiens) (P35869 whole entry, looked up): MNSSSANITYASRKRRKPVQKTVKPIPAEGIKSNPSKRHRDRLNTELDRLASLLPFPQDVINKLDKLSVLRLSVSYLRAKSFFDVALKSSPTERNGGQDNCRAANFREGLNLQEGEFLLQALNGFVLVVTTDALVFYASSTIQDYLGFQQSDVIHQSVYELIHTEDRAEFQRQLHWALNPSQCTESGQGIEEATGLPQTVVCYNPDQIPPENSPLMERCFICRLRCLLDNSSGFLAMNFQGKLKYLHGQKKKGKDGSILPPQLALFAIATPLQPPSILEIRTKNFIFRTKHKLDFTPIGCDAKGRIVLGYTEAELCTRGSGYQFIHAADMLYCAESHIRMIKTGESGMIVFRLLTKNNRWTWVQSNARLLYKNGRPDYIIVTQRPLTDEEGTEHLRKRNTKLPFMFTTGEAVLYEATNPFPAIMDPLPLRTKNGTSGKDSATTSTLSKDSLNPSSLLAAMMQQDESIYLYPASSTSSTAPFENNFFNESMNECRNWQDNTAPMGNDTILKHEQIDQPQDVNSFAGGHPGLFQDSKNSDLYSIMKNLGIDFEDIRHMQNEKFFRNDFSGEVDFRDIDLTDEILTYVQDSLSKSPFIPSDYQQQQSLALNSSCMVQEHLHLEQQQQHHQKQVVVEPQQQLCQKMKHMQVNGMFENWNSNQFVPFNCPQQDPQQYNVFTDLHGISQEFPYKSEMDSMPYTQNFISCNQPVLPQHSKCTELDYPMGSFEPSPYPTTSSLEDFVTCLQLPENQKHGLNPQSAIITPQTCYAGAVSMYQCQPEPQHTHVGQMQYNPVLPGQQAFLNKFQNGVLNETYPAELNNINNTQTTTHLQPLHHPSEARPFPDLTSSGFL
# Sequence of CCAAT/enhancer-binding protein beta (Homo sapiens) (P17676 whole entry, looked up): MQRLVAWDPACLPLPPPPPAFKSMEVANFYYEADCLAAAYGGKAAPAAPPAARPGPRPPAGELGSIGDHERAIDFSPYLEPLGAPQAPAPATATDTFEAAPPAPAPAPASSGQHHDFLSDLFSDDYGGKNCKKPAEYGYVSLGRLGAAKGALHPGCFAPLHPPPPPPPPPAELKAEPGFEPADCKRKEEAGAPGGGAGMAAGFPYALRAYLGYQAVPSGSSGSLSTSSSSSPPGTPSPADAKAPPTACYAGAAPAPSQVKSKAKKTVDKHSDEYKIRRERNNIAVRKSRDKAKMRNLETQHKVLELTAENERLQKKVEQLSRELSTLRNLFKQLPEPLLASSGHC
# Sequence of Retinoic acid receptor alpha (Homo sapiens) (P10276 whole entry, looked up): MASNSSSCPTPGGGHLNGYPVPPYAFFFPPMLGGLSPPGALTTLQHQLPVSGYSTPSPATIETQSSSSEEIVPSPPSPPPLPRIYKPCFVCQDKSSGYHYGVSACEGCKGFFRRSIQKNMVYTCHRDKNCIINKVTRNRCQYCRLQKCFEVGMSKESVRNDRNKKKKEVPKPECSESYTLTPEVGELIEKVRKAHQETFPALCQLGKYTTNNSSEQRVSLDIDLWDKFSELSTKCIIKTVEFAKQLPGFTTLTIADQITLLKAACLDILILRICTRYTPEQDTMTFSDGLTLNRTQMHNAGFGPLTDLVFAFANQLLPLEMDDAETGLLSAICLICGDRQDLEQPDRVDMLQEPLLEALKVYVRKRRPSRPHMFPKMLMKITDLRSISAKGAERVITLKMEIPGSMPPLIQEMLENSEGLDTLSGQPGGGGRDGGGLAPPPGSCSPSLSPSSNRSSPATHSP
smiles,measurement,setting,value
CCOC(=O)C(C)(C)Oc1ccc(Cl)cc1,outcome,[1],inactive
same,outcome,[2],inactive
same,outcome,[3],inactive
same,outcome,[4],inactive
same,outcome,[5],inactive
same,outcome,[6],inactive
same,outcome,[7],inactive
same,outcome,[8],inactive
same,outcome,[9],inactive
same,outcome,[10],inactive
same,outcome,[11],inactive
same,outcome,[12],inactive
same,outcome,[13],inactive
same,outcome,[14],inactive
same,outcome,[15],inactive
same,outcome,[16],inactive
same,outcome,[17],inactive
same,outcome,[18],inactive
O=C(O)CCCCC(=O)O,outcome,[1],inactive
same,outcome,[2],inactive
same,outcome,[3],inactive
same,outcome,[4],inactive
same,outcome,[5],inactive
same,outcome,[6],inactive
same,outcome,[7],inactive
same,outcome,[9],inactive
same,outcome,[10],inactive
same,outcome,[11],inactive
same,outcome,[19],inactive
same,outcome,[12],inactive
same,outcome,[13],inactive
same,outcome,[14],inactive
same,AC50,[15],72.5 µM (active)
same,outcome,[16],inactive
same,outcome,[17],inactive
same,outcome,[18],inactive
CCCCCCCCCCCCCCCC,outcome,[1],inactive
same,outcome,[2],inactive
same,outcome,[3],inactive
same,outcome,[4],inactive
same,outcome,[5],inactive
same,outcome,[6],inactive
same,outcome,[7],inactive
same,outcome,[8],inactive
same,outcome,[9],inactive
same,outcome,[10],inactive
same,outcome,[11],inactive
same,outcome,[19],inactive
same,outcome,[12],inactive
same,outcome,[13],inactive
same,outcome,[14],inactive
same,outcome,[15],inactive
same,outcome,[16],inactive
same,outcome,[17],inactive
same,outcome,[18],inactive
same,outcome,[20],inactive
CCCCCCOCCO,outcome,[1],inactive
same,outcome,[2],inactive
same,outcome,[3],inactive
same,outcome,[4],inactive
same,outcome,[5],inactive
same,outcome,[6],inactive
same,outcome,[7],inactive
same,outcome,[8],inactive
same,outcome,[9],inactive
same,outcome,[11],inactive
same,outcome,[19],inactive
same,outcome,[12],inactive
same,outcome,[13],inactive
same,outcome,[14],inactive
same,outcome,[15],inactive
same,outcome,[16],inactive
same,outcome,[17],inactive
same,outcome,[20],inactive
C[C@]12C=CC(=O)C=C1CC[C@@H]1[C@@H]2C(=O)C[C@@]2(C)[C@H]1CC[C@]2(O)C(=O)CO,outcome,[1],inactive
same,outcome,[2],inactive
same,outcome,[3],inactive
same,outcome,[4],inactive
same,outcome,[5],inactive
same,outcome,[6],inactive
same,outcome,[7],inactive
same,outcome,[8],inactive
same,outcome,[9],inactive
same,outcome,[10],inactive
same,outcome,[11],inactive
same,outcome,[19],inactive
same,outcome,[12],inactive
same,outcome,[13],inactive
same,outcome,[14],inactive
same,outcome,[15],inactive
same,outcome,[16],inactive
same,outcome,[17],inactive
same,outcome,[18],inactive
same,outcome,[20],inactive
C[Si]1(C)O[Si](C)(C)O[Si](C)(C)O[Si](C)(C)O1,outcome,[1],inactive
same,outcome,[2],inactive
same,outcome,[3],inactive
same,outcome,[4],inactive
same,outcome,[5],inactive
same,outcome,[6],inactive
same,outcome,[7],inactive
same,outcome,[8],inactive
same,outcome,[9],inactive
same,outcome,[19],inactive
same,outcome,[12],inactive
same,outcome,[13],inactive
same,AC50,[14],49.6 µM (active)
same,outcome,[15],inactive
same,outcome,[16],inactive
same,outcome,[17],inactive
CC(CO)OC(C)CO (stereo unspecified) (tested in a mixture with another compound),outcome,[1],inactive
same,outcome,[2],inactive
same,outcome,[3],inactive
same,outcome,[4],inactive
same,outcome,[5],inactive
same,outcome,[6],inactive
same,outcome,[7],inactive
same,outcome,[8],inactive
same,outcome,[9],inactive
same,outcome,[11],inactive
same,outcome,[13],inactive
same,outcome,[14],inactive
same,outcome,[15],inactive
same,outcome,[16],inactive
same,outcome,[17],inactive
same,outcome,[18],inactive

# Reference: PubChem BioAssay (EPA / NIEHS)
